In ChEMBL document CHEMBL4513146, “CO-ADD screening of Karazin Kharkiv National University (Ukraine) compounds” one finds Inhibition data, which are given here for 4 compounds.

One assay deals with Staphylococcus aureus. Conditions: Concentration 32 ug.mL-1;; ASSAY_TEST Inhibition of Bacterial Growth; detection method Absorption (OD600); MEDIA CAMHB; plate type 384well; NBS; CORNING #3640; time 18 hr.
The test system of another assay is Escherichia coli. The note with it: Concentration 32 ug.mL-1;; ASSAY_TEST Inhibition of Bacterial Growth; detection method Absorption (OD600); MEDIA CAMHB; plate type 384well; NBS; CORNING #3640; time 18 hr.

Measured potencies and affinities stand elsewhere.

For the compound `CSc1cccc(NC(=O)Cn2nc3c(N4CCCC4)nccn3c2=O)c1`, the Inhibition (commonly the change of the read-out against control, counted positive when it falls) in the assay with Staphylococcus aureus is reported as -20.72%; with Escherichia coli it was -10.95%.

In the case of `COc1ccccc1N1CCN(C(=O)Cn2nc3c(Sc4cccc(C)c4)nccn3c2=O)CC1`, the Inhibition in the assay with Staphylococcus aureus is on record as 5.8%; in the assay on Escherichia coli, -4.78%.

In the case of `CCOC(=O)c1ccccc1NC(=O)Cn1nc2ccc(Sc3ccc(C)cc3)nn2c1=O`, the Inhibition in the assay with Staphylococcus aureus is listed as 14.05%; with Escherichia coli, 1.21%.

As for `CC(C)CCn1c(=O)c2ccccc2n2c(=O)n(CC#N)nc12`, the Inhibition came to 16.96% in the assay with Staphylococcus aureus and 1.73% in the assay with Escherichia coli.
